Sampled rows, rich in hits. Any-hit rate of the full collection: about 11%.
RORgamma inh: qHTS for inhibitors of ROR gamma transcriptional activity | Nuclear receptor ROR-gamma (Mus musculus), P51450 | Drosophila S2 Gal4-RORgamma UAS-luciferase reporter, 20 h | Potency, µM (highest dose often 53.6 µM), for inactives: top-dose activity change, negative = inhibition, most hits filed as inhibitors | hit rate 5.4% among 310,000 | AID 2551, 2010; note: potency is the fitted concentration of half-maximal effect; % is set by controls: 0 for no effect and ±100 for the full control effect; nearly all actives have a fitted effect of over 60% in size
Target sequence (P51450 whole entry, looked up, the tested form may be a part): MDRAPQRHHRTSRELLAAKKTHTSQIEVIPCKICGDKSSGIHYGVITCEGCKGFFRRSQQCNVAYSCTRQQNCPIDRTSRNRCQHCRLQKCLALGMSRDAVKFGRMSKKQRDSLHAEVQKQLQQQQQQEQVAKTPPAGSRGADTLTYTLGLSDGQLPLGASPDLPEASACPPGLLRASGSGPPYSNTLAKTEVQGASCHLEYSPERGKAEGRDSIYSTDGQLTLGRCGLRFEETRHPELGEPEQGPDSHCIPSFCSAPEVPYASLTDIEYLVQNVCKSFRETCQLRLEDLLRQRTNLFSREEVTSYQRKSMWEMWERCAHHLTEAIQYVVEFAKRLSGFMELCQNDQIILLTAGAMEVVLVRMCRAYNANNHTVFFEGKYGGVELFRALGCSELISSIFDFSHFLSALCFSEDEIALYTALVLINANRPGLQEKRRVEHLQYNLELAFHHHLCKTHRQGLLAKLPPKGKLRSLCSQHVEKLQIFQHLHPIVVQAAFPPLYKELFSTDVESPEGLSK
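Stably transfected Drosophila Schneider cells are the test system, with ROR gamma fused to Gal4 and luciferase under UAS control; luminescence is read after 20 hr of 700 uM copper sulfate induction at ambient temperature.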
SW480 rerep: A quantitative high throughput screen for small molecules that induce DNA re-replication in SW480 colon adenocarcinoma cells. hit rate 1.8% among 340,000. Potency, µM (highest dose often 46.1 µM), for inactives: at the top dose re-replication activation, hits mostly activators. SW480 DNA re-replication, Hoechst DNA content imaging, 48 h; note: potency is the fitted concentration of half-maximal effect; % of control where 0% means no effect; nearly all actives have a fitted effect of over 55% in size
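First, 250 cells per well were seeded. Next, compound or vehicle (23 nL) was pinned in, plates sat 48 hr at 37 C. Finally Hoechst was added for 40 min before fluorescence scanning.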
IL-1B inflam inh: qHTS for Inhibitors of Inflammasome Signaling: IL-1-beta AlphaLISA Primary Screen; THP-1 LPS/ATP IL-1B secretion, AlphaLISA, 16 h; hits give low values; activity change, % at 57.5 µM; hit rate 4.7% among 360,000; AID 743279, 2014; in the data active = activity change below about -50%; inconclusive = mostly about -30% to -49%; note: % is set by controls: 0 for no effect and ±100 for the full control effect
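Secreted IL-1B measured by AlphaLISA bead assay after 16 h compound exposure of THP-1 cells; compounds (final up to 57.5 uM) added 1 h before LPS (250 ng/mL) and ATP (1.25 mM) stimulation; lower signal means less secretion.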
Gal4-VP16 FLuc: VP16 counterscreen qHTS for inhibitors of ROR gamma transcriptional activity | Drosophila S2 Gal4-VP16 UAS-luciferase, luminescence, 20 h | Potency, µM (series often up to 53.6 µM), for the others: at the highest dose activity, negative = inhibition, most hits filed as inhibitors | hit rate 3.5% among 310,000;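 note: Gal4-VP16 expression switched on by copper sulfate through the metallothionein promoter; potency is the fitted concentration of half-maximal effect; % is set by controls: 0 for no effect and ±100 for the full control effect; nearly all actives have a fitted effect of over 50% in size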
MCF10A rerep: A quantitative high throughput screen for small molecules that induce DNA re-replication in MCF 10a normal breast cells | MCF 10A DNA re-replication, Hoechst nuclear intensity, 48 h | Potency, µM (titrated, usually from 46.1 µM), inactives show at the highest dose activity, positive = re-replication, hits mostly activators | hit rate 2.9% among 350,000 | AID 624296, 2012; note: potency is the fitted concentration of half-maximal effect; % of control where 0% means no effect; nearly all actives have a fitted effect of over 50% in size
Starred values were filed as active, the others as inactive; i = inactive; u = inconclusive; x = not tested or not shown; [ ] = remark or other dose. Unless noted, calls come from the whole dose curve; as a rule, active = well fitted curve in the direction sought with a large enough effect; inconclusive = small, poorly fitted or top-dose-only effect, or another doubt; inactive = no such curve, though single readings can be large; an effect the other way counts as inactive or inconclusive.

SMILES	RORgamma inh	SW480 rerep	IL-1B inflam inh	Gal4-VP16 FLuc	MCF10A rerep
Cc1ccc(SCc2cc(=O)[nH]c(/N=C(\N)Nc3cccc4ccccc34)n2)cc1	16%	-3%	42	-12%	u
COc1ccc(C(=O)N2CCC2(C)C(=O)O)cc1C(F)(F)F (centres undefined)	x	x	8	x	x
Cc1ccc(SSc2cc(C)ccc2N)c(N)c1	x	15%	-108*	x	u
O=C1c2cccc3cccc(c23)C(c2nc3ccccc3[nH]2)N1C1CC1 (centres undefined)	x	x	-15	x	x
O=Cc1ccccc1C=O	-3%[10 µM]	u	x	-23%	u
O=C(Nc1ccccc1Cl)N1CCN(c2ccc3nnc(-c4ccc(F)cc4)n3n2)CC1	38%	-3%	-25	-11%	12%
Nc1cccc(-c2nc3ccc(N)cc3s2)c1	3.5µM*	u	-18	u	u
COc1ccc(-n2nnnc2SCC(=O)NCCc2ccccc2)cc1OC	-1%	-2%	u	20%	-11%
S=C(NCCCN1CCOCC1)N1CCN(c2nc(-c3ccccc3)cs2)CC1	-19%	0%	-87*	-5%	u
C=CCC[C@H](Cc1ccc(F)cc1)C(=O)OC[C@@H](Cc1c[nH]c2ccccc12)NC(=O)[C@H](CC=C)CC(=O)N(CCO)Cc1ccccc1	x	u	u	x	18µM*
CC(=O)NNC(=S)Nc1cc(S(=O)(=O)N(C)C)ccc1C	-8%	-7%	10	2%	-8%
Cc1c(CCCl)c(Cl)n2c(nc3ccccc32)c1C#N	x	u	-113*	x	2.9µM*
CCOc1ccccc1NC(=S)N1CCN(c2ccc(O)cc2)CC1	-15%	-3%	26	17%	14%
Cc1ccccc1OCCC(=O)OCC(=O)Nc1ccc(N2CCOCC2)cc1	-31%	-2%	-62*	7%	u
COc1ccc(C)cc1N=Nc1ccc(O)c2ncccc12	0.79µM*	u	-10	0.63µM*	17%
Cc1nc(N2CCOCC2)c2nc(-c3ccccc3)n(CCN3CCCC3)c2n1	-5%	x	x	2%	x
CC(=O)Nc1nc(-c2ccc3c(c2)CCN3S(C)(=O)=O)cs1	-18%	u	-27	-7%	-46%
O=C(COc1ccccc1)Nc1c(C(=O)N2CCC(N3CCCCC3)CC2)oc2ccccc12	-9%	8%	-5	0%	-8%
C/C(=N\NC(=S)NC(C)C)c1ccc(-n2ccnc2)cc1	5.6µM*	-6%	-17	6.3µM*	11%
CCOc1cccc(CN2CCC(Oc3ccc(C(=O)N4CCCC4)cc3)CC2)c1O	x	x	-6	x	x
Cc1cc(O)ccc1-c1cccc2nccn12	x	x	10	x	x
CCCCNc1ncnc2c1cnn2-c1ccc(Cl)cc1	-38%	8.2µM*	-4	-19%	u
CC(=O)Nc1ccc2c(c1)C(=Nc1ccccc1)c1ccccc1-2	x	0%	2	x	1%
CC(C)c1cccc(-c2csc(C(C)(O)c3ccncc3)n2)c1 (centres undefined)	x	x	10	x	x
Cc1ccccc1OCCCn1c(=O)sc2ccccc21	2.8µM*	14%	6	10µM*	u
SMILES	RORgamma inh	SW480 rerep	IL-1B inflam inh	Gal4-VP16 FLuc	MCF10A rerep
O=C1c2ccc(Br)cc2C(=O)N1c1ccc(Cc2ccncc2)cc1	u	-6%	-8	14µM*	1%
N#Cc1c(-c2ccccc2)c(-c2ccccc2)nn(CC(=O)NNC(=O)Nc2ccc(Cl)cc2)c1=O	32%	u	x	-6%	u
COc1ccc2c(c1)C(=O)N1[C@H]3c4cc(Br)ccc4OC[C@@H]3[C@H](c3ccccc3)[C@]1(C)C(=O)N2	x	21µM*	-18	x	4.1µM*
C=CCNC(=O)N1CCc2[nH]c3ccc(F)cc3c2C1	-3%	3%	-7	4%	2%
O=C(Nc1ccccc1F)c1csc(COCCO)n1	x	x	-2	x	x
C(=NN=C(NN=Cc1cccs1)NN=Cc1cccs1)c1cccs1	x	u	-1	x	10%
O=C(Nc1nnc(-c2ccccc2)o1)c1nc2ccccc2s1	-34%	-4%	75	-1%	23µM*
O=C(Cn1c(NCCCO)nc2ccccc21)c1ccc(Cl)cc1	-3%	12%	-11	-3%	1%
CCCCCC(=O)NC(=S)Nc1ccc(N2CCCCC2)c(Cl)c1	1.6µM*	12%	-4	7.1µM*	u
C=CC(C)(C)c1c(O)c(CC=C(C)C)c(O)c2c(=O)c3ccc(O)c(O)c3oc12	x	u	83	x	23µM*
N#Cc1ccc(-c2cccc3nccn23)cc1	x	x	0	x	x
COc1nc(C)ccc1-c1noc(-c2cccs2)n1	1.8µM*	-25%	-3	u	11%
CCOC(=O)c1c(NC(=O)CCS(=O)(=O)c2ccccc2)sc2c1CC(C)(C)NC2(C)C	-1%	u	i	-1%	18µM*
c1ccc(CCNc2nc(-c3ccncc3)nc3ccccc23)cc1	u	21µM*	-6	-11%	u
CC1CCc2c(sc(Nc3nc4c(F)cccc4s3)c2C(N)=O)C1 (centres undefined)	5.6µM*	u	-78*	5µM*	7.3µM*
Cn1c(=O)cc(OCCCC(=O)NCc2ccccn2)c2ccccc21	u	-1%	12	11%	15%
CCNC(=S)Nc1ccc(C)c(Cl)c1	7.1µM*	-2%	-5	u	0%
Cc1ccccc1C(=O)c1cccn1CC(=O)NC1CCCC(C)C1C (centres undefined)	0%	u	7	-10%	10%
COC(=O)c1cc2c(ccn2-c2ccc(F)cc2)n1CC(=O)OC(C)C	-6%	-8%	-18	-3%	16µM*
